Our source for the binding signal values is paper PMC7862700, “An all-to-all approach to the identification of sequence-specific readers for epigenetic DNA modifications on cytosine”.

Holding throughout (experiment): DAPPL (digital affinity profiling via proximity ligation, sequencing); 10 mM Tris-HCl pH 7.5, 50 mM NaCl, 1 mM DTT, 4% glycerol, room temperature, 30 min; GST-TFs on glutathione beads, 16-mer random dsDNA library, 0.1% formaldehyde crosslink after washing; high values mean tight binding
What all share (settings): protein: recombinant; tags: N-terminal GST; dsDNA, one strand shown

The target of one assay is T1, ELK4 (Homo sapiens, UniProt P28324-2 1-405).
T1 sequence: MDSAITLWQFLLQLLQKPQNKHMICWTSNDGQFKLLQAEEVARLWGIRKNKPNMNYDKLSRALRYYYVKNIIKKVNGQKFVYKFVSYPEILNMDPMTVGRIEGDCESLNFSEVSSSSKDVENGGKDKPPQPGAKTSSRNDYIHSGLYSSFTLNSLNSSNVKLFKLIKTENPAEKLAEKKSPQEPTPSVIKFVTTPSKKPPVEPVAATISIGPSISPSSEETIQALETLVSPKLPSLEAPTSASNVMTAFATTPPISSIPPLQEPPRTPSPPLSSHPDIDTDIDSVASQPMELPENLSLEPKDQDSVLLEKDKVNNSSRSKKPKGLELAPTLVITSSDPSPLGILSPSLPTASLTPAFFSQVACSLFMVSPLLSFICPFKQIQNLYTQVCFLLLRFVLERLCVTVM
The procedure, abridged:
(§1)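 A tag-only sample was pooled with DNA-barcoded human transcription factors that had been expressed in yeast as GST fusions and captured on glutathione beads. The pools were incubated for 30 min at room temperature with 200 nmole of a random double-stranded 16-mer DNA library in Tris/NaCl/DTT/glycerol buffer, then washed, crosslinked with 0.1% formaldehyde, proximity-ligated (BsaI/T4 ligase, 1 h, 37 °C), PCR-amplified and sequenced on an Illumina NextSeq500. Binding signal is each hexamer's read frequency for a factor divided by its frequency for the tag-only sample.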

Another assay deals with T2, ELF3 (Homo sapiens, UniProt P78545 1-371).
T2 sequence: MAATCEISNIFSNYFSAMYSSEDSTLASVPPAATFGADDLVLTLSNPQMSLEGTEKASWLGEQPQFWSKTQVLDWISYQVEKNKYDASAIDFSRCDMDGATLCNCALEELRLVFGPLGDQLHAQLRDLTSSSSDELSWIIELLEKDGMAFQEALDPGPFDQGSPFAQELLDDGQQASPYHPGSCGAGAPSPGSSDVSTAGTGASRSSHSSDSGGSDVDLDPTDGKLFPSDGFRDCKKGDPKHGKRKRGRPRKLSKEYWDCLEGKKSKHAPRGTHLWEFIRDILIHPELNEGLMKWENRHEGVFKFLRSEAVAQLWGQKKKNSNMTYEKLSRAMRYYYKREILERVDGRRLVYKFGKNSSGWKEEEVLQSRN
An outline of the steps: as §1

A further assay has as its target ETV1 (Homo sapiens, UniProt P50549 1-477). The procedure, abridged: as §1
The next assay addresses T3, ERF (Homo sapiens, UniProt P50548 1-548).
T3 sequence: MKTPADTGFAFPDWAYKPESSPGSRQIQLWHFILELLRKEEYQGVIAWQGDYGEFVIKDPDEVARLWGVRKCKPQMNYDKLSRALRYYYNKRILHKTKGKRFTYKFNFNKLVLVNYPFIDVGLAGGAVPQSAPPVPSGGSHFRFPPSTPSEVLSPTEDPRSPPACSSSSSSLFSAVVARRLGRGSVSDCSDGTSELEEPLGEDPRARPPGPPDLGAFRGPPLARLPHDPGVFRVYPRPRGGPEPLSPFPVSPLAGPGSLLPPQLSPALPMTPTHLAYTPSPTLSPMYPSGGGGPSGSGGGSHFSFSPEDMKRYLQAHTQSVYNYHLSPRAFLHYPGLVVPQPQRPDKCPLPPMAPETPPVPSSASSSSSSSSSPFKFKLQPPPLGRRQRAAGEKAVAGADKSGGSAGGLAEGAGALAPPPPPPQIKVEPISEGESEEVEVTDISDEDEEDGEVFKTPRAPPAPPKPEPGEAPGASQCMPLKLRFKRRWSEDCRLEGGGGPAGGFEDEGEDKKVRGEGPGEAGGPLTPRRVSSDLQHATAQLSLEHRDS
An outline of the steps:
as §1

The target of another assay is T4, ETV3L (Homo sapiens, UniProt Q6ZN32 1-361).
T4 sequence: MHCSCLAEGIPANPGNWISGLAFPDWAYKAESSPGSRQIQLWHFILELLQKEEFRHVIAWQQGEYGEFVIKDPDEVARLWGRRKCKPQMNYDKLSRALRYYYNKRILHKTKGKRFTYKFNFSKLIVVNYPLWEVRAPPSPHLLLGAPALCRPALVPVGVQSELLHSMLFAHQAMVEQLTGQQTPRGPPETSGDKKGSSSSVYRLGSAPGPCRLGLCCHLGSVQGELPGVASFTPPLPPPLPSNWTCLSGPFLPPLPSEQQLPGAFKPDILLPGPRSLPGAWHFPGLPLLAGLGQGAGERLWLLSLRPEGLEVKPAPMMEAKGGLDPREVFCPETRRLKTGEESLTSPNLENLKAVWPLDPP
The procedure, abridged: as §1

The target of the next assay is T5, ETS2 (Homo sapiens, UniProt P15036 1-469).
T5 sequence: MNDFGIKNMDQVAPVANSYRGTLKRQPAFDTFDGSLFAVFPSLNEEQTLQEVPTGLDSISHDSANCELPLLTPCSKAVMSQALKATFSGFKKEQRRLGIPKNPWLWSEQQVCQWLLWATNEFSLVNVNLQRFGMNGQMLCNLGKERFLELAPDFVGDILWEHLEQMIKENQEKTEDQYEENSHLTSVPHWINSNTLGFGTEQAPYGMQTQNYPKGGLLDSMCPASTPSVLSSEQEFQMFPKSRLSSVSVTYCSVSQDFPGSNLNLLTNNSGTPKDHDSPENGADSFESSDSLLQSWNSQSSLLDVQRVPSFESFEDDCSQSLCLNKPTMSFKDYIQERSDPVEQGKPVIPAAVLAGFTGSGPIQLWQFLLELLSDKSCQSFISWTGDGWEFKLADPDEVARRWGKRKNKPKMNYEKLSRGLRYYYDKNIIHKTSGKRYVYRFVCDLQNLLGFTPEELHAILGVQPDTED
An outline of the steps: as §1

Another assay concerns the target T6, SPDEF (Homo sapiens, UniProt O95238 1-335).
T6 sequence: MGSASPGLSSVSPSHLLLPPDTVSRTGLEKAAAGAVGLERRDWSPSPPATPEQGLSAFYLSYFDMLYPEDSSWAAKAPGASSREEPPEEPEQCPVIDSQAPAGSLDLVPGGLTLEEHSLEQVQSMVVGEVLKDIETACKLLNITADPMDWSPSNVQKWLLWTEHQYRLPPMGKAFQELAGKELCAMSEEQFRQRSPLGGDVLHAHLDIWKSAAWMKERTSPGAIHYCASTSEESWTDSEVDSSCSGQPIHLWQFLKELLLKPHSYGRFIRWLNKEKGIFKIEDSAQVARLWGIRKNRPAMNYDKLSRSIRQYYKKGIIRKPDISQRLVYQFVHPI
The procedure, abridged: as §1

The target of another assay is T7, ETV7 (Homo sapiens, UniProt Q9Y603 1-341).
T7 sequence: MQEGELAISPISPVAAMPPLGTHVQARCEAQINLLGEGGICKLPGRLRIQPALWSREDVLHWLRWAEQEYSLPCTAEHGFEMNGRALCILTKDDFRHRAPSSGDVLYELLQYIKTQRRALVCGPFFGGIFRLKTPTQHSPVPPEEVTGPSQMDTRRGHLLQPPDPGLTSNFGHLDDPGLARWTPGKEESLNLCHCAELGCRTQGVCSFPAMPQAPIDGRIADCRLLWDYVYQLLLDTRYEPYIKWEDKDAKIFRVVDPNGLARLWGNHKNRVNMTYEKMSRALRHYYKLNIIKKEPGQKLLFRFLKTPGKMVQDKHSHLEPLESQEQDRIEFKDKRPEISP
An outline of the steps: as §1

The target of a further assay is T8, ETV3 (Homo sapiens, UniProt P41162-2 1-143).
T8 sequence: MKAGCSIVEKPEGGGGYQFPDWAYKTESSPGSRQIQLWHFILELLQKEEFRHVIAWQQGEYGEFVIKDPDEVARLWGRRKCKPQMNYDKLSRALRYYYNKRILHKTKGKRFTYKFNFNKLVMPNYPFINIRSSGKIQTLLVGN
An outline of the steps:
as §1

For the next assay, the target named is ETV6 (Homo sapiens, UniProt P41212 1-452). The procedure, abridged:
as §1

Sequence of ETV6 (P41212 whole entry): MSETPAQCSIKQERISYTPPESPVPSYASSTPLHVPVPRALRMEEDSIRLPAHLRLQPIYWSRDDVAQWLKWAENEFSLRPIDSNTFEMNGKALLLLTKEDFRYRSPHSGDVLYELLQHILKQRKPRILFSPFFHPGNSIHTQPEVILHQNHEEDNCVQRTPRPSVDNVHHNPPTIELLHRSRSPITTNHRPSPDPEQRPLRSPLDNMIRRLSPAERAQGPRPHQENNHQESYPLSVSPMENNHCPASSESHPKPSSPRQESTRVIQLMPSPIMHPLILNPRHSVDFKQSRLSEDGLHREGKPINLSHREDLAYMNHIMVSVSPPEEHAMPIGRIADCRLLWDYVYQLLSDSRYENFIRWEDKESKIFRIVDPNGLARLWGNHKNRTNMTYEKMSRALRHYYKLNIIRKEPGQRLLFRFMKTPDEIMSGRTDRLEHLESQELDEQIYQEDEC
Sequence of ETV1 (P50549 whole entry): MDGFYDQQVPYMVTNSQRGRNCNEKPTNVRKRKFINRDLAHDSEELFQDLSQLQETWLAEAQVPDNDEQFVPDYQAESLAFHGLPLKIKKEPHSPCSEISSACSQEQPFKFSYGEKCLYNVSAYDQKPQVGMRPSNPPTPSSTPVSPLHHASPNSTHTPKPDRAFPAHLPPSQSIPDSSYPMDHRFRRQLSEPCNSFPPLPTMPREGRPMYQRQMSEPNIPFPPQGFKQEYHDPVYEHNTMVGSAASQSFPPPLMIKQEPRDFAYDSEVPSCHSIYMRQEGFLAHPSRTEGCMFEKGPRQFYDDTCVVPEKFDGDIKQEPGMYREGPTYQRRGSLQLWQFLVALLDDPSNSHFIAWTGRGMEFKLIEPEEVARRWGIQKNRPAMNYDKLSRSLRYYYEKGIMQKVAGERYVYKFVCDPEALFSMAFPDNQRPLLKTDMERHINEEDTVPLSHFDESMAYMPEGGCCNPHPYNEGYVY

In the case of GCTGGT, the binding signal is 1.45 fold enrichment (6-mer frequency, TF over GST control) in the assay with ELK4; 1.16 fold enrichment (6-mer frequency, TF over GST control) in the assay with ELF3; 1.02 fold enrichment (6-mer frequency, TF over GST control) with ETV1; 1.14 fold enrichment (6-mer frequency, TF over GST control) in the assay with ERF; 1.19 fold enrichment (6-mer frequency, TF over GST control) in the assay with ETV3L; 1.17 fold enrichment (6-mer frequency, TF over GST control) in the assay with ETS2. The binding signal in the assay with SPDEF is 1.2 fold enrichment (6-mer frequency, TF over GST control); in the assay with ETV7, 1.17 fold enrichment (6-mer frequency, TF over GST control); in the assay with ETV3 it was 1.29 fold enrichment (6-mer frequency, TF over GST control); with ETV6, 1.13 fold enrichment (6-mer frequency, TF over GST control).
